Our source for the binding signal values is publication PMC7862700, “An all-to-all approach to the identification of sequence-specific readers for epigenetic DNA modifications on cytosine”.

What all share (assay): DAPPL (digital affinity profiling via proximity ligation, sequencing); 10 mM Tris-HCl pH 7.5, 50 mM NaCl, 1 mM DTT, 4% glycerol, room temperature, 30 min; GST-TFs on glutathione beads, 16-mer random dsDNA library, 0.1% formaldehyde crosslink after washing; high values mean tight binding
Holding throughout (conditions): protein: recombinant; tags: N-terminal GST; dsDNA, one strand shown

One experiment concerns the target T1, ELK1 (Homo sapiens, UniProt P19419 1-428).
T1 sequence: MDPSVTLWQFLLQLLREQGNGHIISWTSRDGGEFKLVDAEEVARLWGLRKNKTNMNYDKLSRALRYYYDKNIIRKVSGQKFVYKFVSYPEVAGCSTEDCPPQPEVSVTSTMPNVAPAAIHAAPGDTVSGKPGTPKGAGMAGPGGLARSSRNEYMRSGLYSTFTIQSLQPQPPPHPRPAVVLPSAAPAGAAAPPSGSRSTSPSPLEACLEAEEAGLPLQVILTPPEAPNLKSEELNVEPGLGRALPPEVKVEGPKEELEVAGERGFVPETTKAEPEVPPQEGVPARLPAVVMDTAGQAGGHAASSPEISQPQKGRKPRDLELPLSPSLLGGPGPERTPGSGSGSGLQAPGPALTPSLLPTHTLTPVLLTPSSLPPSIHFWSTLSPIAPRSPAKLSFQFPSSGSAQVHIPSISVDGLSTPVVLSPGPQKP
The method in brief: (§1)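 GST fusions of human transcription factors were expressed in yeast and captured with glutathione beads. Once given DNA barcodes and pooled alongside a tag-only sample, they were incubated for 30 min at room temperature with 200 nmole of a random double-stranded 16-mer DNA library in Tris/NaCl/DTT/glycerol buffer, then washed, crosslinked (0.1% formaldehyde), proximity-ligated, PCR-amplified and sequenced on an Illumina NextSeq500. The binding signal of each hexamer is its read frequency for a factor divided by its frequency for the tag-only sample.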

For a further experiment, the target named is T2, GABPA (Homo sapiens, UniProt Q06546 1-454).
T2 sequence: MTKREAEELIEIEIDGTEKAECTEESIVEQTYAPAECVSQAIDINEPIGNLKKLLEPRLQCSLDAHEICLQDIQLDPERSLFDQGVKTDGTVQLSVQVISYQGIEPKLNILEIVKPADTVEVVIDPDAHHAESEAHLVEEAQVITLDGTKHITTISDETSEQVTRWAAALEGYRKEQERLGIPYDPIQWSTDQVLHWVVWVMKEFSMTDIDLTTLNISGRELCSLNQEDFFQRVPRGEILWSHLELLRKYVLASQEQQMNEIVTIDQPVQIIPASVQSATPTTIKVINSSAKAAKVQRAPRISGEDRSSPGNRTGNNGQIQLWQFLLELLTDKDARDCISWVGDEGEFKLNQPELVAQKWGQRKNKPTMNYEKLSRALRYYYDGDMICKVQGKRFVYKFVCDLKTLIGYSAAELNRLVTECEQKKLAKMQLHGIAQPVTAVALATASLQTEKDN
In outline:
as §1

The target in another experiment is T3, ERG (Homo sapiens, UniProt P11308 1-479).
T3 sequence: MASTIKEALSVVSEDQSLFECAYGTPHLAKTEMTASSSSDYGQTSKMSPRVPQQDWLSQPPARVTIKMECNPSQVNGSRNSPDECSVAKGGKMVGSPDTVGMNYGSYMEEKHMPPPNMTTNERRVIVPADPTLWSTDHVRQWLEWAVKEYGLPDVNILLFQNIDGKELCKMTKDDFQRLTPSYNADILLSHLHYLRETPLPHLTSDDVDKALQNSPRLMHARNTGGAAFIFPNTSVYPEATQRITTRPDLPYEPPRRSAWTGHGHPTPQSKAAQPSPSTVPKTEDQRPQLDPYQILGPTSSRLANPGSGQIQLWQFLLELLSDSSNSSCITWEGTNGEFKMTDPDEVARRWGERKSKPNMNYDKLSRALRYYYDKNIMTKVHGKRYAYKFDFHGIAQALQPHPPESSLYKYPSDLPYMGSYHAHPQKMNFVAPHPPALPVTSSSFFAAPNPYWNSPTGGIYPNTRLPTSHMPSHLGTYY
In outline:
as §1

Another experiment deals with ELF1 (Homo sapiens, UniProt P32519 1-619). In outline:
as §1

In another experiment the target is T4, EHF (Homo sapiens, UniProt Q9NZC4 1-300).
T4 sequence: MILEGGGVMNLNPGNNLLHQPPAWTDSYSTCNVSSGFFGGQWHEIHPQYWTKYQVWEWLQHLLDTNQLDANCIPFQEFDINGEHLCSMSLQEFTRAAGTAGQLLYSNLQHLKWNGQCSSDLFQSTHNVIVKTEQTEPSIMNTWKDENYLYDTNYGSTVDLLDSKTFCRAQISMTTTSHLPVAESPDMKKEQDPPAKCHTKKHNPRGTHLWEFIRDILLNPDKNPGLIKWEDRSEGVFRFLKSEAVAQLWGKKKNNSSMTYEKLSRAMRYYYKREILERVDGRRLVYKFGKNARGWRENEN
In outline: as §1

The target in another experiment is SPI1 (Homo sapiens, UniProt P17947 1-270). In outline:
as §1

A further experiment deals with SPIB (Homo sapiens, UniProt Q01892 1-262). The method in brief: as §1
For the next experiment, the target named is ETV5 (Homo sapiens, UniProt P41161 1-510). In outline:
as §1

The next experiment addresses ELF4 (Homo sapiens, UniProt Q99607 1-663). In outline:
as §1

In another experiment the target is T5, ELK4 (Homo sapiens, UniProt P28324-2 1-405).
T5 sequence: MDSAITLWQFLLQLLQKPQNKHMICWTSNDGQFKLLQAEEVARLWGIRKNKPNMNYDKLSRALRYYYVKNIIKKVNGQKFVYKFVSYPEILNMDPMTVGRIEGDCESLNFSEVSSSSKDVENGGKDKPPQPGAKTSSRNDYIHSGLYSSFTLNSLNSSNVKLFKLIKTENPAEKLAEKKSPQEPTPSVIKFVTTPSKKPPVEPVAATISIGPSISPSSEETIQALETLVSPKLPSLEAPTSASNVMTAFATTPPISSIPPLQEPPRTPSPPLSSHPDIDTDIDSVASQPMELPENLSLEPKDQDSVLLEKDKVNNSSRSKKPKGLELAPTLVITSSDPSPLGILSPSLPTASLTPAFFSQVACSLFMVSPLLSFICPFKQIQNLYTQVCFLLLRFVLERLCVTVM
The method in brief: as §1

The target of the next experiment is T6, ETV2 (Homo sapiens, UniProt O00321 1-342).
T6 sequence: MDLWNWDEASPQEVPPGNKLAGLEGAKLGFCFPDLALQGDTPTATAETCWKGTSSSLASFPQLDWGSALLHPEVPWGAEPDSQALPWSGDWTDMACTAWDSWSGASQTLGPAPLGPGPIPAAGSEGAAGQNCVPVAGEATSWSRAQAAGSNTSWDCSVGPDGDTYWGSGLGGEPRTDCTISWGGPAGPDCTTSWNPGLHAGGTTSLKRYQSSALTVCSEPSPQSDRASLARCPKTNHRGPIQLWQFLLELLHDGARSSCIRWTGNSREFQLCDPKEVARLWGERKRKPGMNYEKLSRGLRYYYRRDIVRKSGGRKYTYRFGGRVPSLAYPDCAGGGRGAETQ
In outline: as §1

The next experiment addresses ETV1 (Homo sapiens, UniProt P50549 1-477). The method in brief:
as §1

A further experiment deals with T7, ETV3L (Homo sapiens, UniProt Q6ZN32 1-361).
T7 sequence: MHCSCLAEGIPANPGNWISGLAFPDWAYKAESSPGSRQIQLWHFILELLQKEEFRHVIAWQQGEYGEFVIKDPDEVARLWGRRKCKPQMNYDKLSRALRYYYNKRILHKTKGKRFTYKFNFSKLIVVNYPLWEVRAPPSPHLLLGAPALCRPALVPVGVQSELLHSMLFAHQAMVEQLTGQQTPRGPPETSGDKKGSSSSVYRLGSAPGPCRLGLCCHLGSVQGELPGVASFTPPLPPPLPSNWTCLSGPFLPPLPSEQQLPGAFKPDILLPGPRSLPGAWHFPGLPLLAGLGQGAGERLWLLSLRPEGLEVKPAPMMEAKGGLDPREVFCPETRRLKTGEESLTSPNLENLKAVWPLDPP
The method in brief: as §1

For another experiment, the target named is T8, ETS2 (Homo sapiens, UniProt P15036 1-469).
T8 sequence: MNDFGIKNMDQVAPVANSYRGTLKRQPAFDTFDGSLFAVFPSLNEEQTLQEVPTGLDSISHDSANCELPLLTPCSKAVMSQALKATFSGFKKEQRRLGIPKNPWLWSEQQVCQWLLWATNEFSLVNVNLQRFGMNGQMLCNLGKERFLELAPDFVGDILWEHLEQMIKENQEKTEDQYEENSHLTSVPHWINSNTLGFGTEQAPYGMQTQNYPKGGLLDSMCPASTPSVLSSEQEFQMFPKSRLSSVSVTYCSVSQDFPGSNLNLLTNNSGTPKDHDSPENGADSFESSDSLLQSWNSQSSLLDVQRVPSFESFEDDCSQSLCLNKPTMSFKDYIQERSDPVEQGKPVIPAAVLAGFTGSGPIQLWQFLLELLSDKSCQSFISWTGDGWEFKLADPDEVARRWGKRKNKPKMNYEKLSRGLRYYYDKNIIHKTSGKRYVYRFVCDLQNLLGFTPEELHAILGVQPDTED
The method in brief:
as §1

The target in another experiment is T9, ETV7 (Homo sapiens, UniProt Q9Y603 1-341).
T9 sequence: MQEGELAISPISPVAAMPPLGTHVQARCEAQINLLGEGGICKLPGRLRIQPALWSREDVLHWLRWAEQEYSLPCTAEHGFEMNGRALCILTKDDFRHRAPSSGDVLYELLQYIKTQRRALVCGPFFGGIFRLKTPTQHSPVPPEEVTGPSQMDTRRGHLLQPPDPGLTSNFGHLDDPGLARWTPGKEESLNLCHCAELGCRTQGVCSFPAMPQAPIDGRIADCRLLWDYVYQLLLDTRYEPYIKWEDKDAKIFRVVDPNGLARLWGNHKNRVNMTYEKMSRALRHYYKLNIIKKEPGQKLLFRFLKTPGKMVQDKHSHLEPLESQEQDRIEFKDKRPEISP
The method in brief:
as §1

In another experiment the target is T10, ETV3 (Homo sapiens, UniProt P41162-2 1-143).
T10 sequence: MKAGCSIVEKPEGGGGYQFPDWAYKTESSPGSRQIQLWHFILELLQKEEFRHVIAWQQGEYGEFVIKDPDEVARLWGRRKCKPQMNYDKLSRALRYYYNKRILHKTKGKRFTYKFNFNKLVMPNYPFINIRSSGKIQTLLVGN
The method in brief: as §1

In the next experiment the target is ETV6 (Homo sapiens, UniProt P41212 1-452). The method in brief:
as §1

ELF1, sequence (P32519 whole entry): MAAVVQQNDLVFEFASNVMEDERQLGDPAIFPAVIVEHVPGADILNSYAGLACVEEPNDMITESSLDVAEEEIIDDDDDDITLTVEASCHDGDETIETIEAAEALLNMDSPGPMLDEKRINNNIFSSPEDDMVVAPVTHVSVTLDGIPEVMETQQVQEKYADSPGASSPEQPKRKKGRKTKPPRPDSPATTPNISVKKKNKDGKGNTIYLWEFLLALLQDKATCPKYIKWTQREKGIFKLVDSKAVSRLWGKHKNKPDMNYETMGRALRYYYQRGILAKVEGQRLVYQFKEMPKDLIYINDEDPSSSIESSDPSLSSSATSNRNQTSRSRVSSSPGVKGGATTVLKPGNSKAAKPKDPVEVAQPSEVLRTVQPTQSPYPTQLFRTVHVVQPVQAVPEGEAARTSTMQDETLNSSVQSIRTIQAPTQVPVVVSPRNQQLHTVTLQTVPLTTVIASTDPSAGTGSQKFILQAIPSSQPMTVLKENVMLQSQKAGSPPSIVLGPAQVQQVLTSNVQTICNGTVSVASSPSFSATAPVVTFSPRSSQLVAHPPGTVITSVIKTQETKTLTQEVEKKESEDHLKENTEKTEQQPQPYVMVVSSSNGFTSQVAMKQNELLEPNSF
ETV1, sequence (P50549 whole entry): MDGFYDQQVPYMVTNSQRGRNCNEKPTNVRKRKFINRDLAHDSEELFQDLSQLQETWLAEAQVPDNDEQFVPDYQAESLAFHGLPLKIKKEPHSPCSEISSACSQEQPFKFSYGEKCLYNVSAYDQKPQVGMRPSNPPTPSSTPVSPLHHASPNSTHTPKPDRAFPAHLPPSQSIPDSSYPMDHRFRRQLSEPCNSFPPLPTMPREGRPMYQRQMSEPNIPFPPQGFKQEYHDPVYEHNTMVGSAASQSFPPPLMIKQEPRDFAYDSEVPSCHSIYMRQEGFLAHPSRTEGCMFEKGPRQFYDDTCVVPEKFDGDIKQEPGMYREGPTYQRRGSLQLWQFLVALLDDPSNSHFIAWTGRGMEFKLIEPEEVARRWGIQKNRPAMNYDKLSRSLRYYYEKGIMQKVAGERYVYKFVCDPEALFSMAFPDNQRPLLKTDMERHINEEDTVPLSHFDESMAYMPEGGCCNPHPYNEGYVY
ETV5, sequence (P41161 whole entry): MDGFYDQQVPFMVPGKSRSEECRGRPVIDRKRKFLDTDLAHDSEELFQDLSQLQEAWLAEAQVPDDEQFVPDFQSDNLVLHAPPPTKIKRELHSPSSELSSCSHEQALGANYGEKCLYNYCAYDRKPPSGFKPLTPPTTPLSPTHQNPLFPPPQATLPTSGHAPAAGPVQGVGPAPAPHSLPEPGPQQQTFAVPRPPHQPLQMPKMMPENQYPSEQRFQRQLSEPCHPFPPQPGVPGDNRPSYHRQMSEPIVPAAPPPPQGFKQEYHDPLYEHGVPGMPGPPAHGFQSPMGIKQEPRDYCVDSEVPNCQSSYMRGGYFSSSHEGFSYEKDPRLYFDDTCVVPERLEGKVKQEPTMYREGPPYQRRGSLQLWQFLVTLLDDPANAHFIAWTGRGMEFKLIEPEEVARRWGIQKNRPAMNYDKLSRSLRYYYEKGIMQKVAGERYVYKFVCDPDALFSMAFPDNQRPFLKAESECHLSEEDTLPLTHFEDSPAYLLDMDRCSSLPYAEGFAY
SPIB, sequence (Q01892 whole entry): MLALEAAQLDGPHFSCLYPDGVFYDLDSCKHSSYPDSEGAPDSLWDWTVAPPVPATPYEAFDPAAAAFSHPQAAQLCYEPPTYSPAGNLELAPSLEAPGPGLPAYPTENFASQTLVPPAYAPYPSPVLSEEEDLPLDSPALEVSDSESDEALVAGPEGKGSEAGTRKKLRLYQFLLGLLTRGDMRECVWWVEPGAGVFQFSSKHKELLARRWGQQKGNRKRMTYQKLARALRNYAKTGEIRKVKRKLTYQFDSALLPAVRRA
ETV6, sequence (P41212 whole entry): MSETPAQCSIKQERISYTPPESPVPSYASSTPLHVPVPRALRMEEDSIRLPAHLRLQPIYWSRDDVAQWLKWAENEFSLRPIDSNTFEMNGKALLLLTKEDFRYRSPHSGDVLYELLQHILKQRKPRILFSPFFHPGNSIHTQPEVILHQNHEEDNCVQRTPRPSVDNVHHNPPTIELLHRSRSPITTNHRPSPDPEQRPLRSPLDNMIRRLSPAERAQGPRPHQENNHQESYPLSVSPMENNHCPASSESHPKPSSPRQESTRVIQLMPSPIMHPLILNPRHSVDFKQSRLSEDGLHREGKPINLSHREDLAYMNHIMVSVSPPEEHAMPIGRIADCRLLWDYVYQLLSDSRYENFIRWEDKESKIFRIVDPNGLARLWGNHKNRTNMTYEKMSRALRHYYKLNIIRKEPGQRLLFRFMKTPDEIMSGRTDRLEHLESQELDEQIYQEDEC
ELF4, sequence (Q99607 whole entry): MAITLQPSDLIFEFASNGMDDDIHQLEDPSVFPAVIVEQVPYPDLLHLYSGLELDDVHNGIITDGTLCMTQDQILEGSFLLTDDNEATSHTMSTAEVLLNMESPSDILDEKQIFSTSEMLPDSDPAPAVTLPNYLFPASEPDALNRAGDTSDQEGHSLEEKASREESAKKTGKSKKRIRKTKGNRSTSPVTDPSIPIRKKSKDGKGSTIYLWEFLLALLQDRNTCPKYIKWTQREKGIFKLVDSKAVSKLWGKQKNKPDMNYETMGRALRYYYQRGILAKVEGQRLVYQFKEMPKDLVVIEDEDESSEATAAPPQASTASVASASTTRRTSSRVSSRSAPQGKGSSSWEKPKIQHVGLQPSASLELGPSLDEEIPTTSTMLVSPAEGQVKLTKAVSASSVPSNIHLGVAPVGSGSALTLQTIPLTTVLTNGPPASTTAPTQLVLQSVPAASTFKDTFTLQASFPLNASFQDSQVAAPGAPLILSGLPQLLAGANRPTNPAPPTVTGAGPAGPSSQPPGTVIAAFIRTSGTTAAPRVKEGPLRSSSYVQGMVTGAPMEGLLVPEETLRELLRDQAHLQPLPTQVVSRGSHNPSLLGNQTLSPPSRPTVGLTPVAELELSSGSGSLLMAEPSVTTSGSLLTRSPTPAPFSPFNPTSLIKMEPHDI

As to CTGGGC, the binding signal in the experiment with ELK1 is 1.08 fold enrichment (6-mer frequency, TF over GST control); with GABPA it was 1.09 fold enrichment (6-mer frequency, TF over GST control); in the experiment with ERG, 1.04 fold enrichment (6-mer frequency, TF over GST control); with ELF1 it was 1.24 fold enrichment (6-mer frequency, TF over GST control); with EHF, 1.01 fold enrichment (6-mer frequency, TF over GST control); with SPI1, 1.05 fold enrichment (6-mer frequency, TF over GST control). Also, the binding signal with SPIB was 1.03 fold enrichment (6-mer frequency, TF over GST control); with ETV5 it was 1.04 fold enrichment (6-mer frequency, TF over GST control); in the experiment with ELF4, 1.07 fold enrichment (6-mer frequency, TF over GST control); in the experiment with ELK4, 1.11 fold enrichment (6-mer frequency, TF over GST control); with ETV2, 1.13 fold enrichment (6-mer frequency, TF over GST control); with ETV1, 1 fold enrichment (6-mer frequency, TF over GST control). For the same sequence, the binding signal in the experiment with ETV3L is 1.12 fold enrichment (6-mer frequency, TF over GST control); with ETS2, 1.03 fold enrichment (6-mer frequency, TF over GST control); with ETV7 it was 1.24 fold enrichment (6-mer frequency, TF over GST control); with ETV3, 1.03 fold enrichment (6-mer frequency, TF over GST control); with ETV6, 1.03 fold enrichment (6-mer frequency, TF over GST control).
